Measured values: PubChem BioAssay (NCI)
Compounds without any hit were thinned out: in the full panel of roughly 83,000, 20% have a hit.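 Growth was measured after 48 h exposure to one concentration of compound in 96-well plates. Values under 10 count as active.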 Values without a mark were called inactive. Active and inactive are the calls of the source.

These compounds were tested on SR leukemia (assay: NCI-60 one-dose screen, 48 h (100 = growth as untreated, 0 = no growth, -100 = all killed)). Conditions: 10 µM unless noted.
Experimental: Growth inhibition of the SR human tumor cell line is measured as a screen for anti-cancer activity. Cells are grown in 96 well plates and exposed to the test compound for 48 hours. Compounds are tested at a single concentration, which is 10^-5 M for most compounds. The reported endpoint is percent growth (GI% or GIPRCNT), where numbers from 0 - 100% represent growth inhibition, and numbers from -100% - 0 represent cell death. For example, a value of 40 represents 60% growth inhibition. A value of 0 means no net growth occurred over the course of the experiment. A value of -40 indicates 40% of cells at the beginning of the experiment died by the end of the experiment. A value of -100 means all cells are dead at the end of the experiment.
NCI-60 Human Tumor Cell Lines Screen was performed using the standard one-dose NCI protocol, which is described in more detail at https://dtp.cancer.gov/discovery_development/nci-60/default.htm.
Compounds with GIPRCNT values below 10 were considered active. Activity score was based on GIPRCNT using the following formula: […]
Score is 0 for GIPRCNT values of 100 or above, 50 for GIPRCNT values of 0, and 100 for GIPRCNT values of -100.

| Compound | growth |
| --- | --- |
| O=c1[nH]c(=S)[nH]c(=O)n1Cc1cccc2ccccc12 | 102% |
| O=C1C(N2CCOCC2)=Cc2cccc3cccc1c23 | 40.8% |
| Cn1c2ccccc2c2nn(Cc3ccccc3)c(=O)nc21 | 97.7% |
| CN1CCC(OC2c3ccccc3CCc3ccccc32)CC1 | 96.5% |
| COC(=O)c1c2c(c(C)[n+]([O-])c1C)C(=O)C=C(NCc1cccc(Cl)c1)C2=O | 1.95% (active) |
| CCCCOC(=O)C1OC(Oc2ccc3c(C)cc(=O)oc3c2)[C@@H](OC(C)=O)C(OC(C)=O)C1OC(C)=O (stereo not given in full) | 88.1% |
| CCOC(=O)c1[nH]c2cc(Cl)ccc2c1[C@@H](C(=O)NC(C)(C)C)N(CC)C(=O)CCCCC#Cc1cccc2c1CN(C1CCC(=O)NC1=O)C2=O (stereo not given in full) | 12.7% |
| O=C(CCc1nnc2sc(-c3ccccc3)nn12)c1nc2ccccc2[nH]1 | 69.6% |
| COc1cccc(C2CC(=O)Nc3cc4c(cc32)CCC4)c1OC (stereo not given) | 3.06% (active) |
| Nc1c(Br)cc(Br)cc1-c1n[nH]c(=O)[nH]c1=O | 7.84% (active) |
| Cc1cc(C)c(S(=O)O)c(C)c1 | 102% |
| O=C(Nc1nc2ccccc2[nH]1)C(=O)Nc1nc2ccccc2[nH]1 | 89.6% |
| COC(=O)c1c2c(c(C)[n+]([O-])c1C)C(=O)C=C(NCc1ccc(Cl)cc1)C2=O | 3.91% (active) |
| Cc1nc2cc(Nc3nc(N4CCCCC4)nc(N4CCOCC4)n3)ccc2n1Cc1ccccc1 | 25.2% |
| O=C(CCCCCCC(=O)Nc1ccc2c(c1)/C(=C/c1ccc[nH]1)C(=O)N2)NO | 4.1% (active) |
| O=C(N/N=C(\CS(=O)(=O)c1ccccc1)c1cc2cc(Br)ccc2oc1=O)c1ccccc1 | 122% |
| COc1ccc(/C=N/OCC(O)CN2CCC(O)CC2)cc1OC1CCCC1 (stereo not given) | 112% |
| COc1ccc(/C=C/C(=O)N2CCC(O)CC2)cc1OC1CCCC1 | 108% |
| Cc1cc(=O)oc2c1ccc1oc(C(=O)c3ccccc3)c(C)c12 | 60.3% |
| CCCN1CCN(c2ccc3nc(-c4ccc5nc(-c6ccc(C(F)(F)F)cc6)[nH]c5c4)[nH]c3c2)CC1 | -35.5% (active) |

| Compound | growth |
| --- | --- |
| CCOC(=O)c1cc2c(n(C)c1=O)-c1cnn(-c3ccc(OC)cc3)c1CC2 | 87.2% |
| O=S(=O)(OCCO)c1ccccc1 | 100% |
| COc1ccc(OC)c2ncccc12 | 99% |
| Clc1cccc(Cl)c1Nc1ccc2nnc(-c3ccncc3)n2n1 | 62.4% |
| Cc1cc(Cl)c2c(Cl)ccc(Cl)c2n1 | 91.9% |
| COc1cc(NC(=O)COc2ccccc2)c(C(N)=O)cc1OC | 23.3% |
| COc1ccc(/C=C2\SC(=O)N(CN3CCN(c4cc5c(cc4F)c(=O)c(C(=O)O)cn5C4CC4)CC3)C2=O)cc1 | 102% |
| COc1cc(/C=C2\C(=O)N(c3c(Cl)cccc3Cl)c3ccccc32)cc(OC)c1O | 3.84% (active) |
| Clc1ccc2c(N3CCN(c4ccnc(NC5CCCCC5)n4)CC3)ccnc2c1 | -36% (active) |
| Cc1ccc2c(N/N=C\c3ccco3)cc(C)nc2n1 | -8.66% (active) |
| O=C1c2c(c3c4cc(Br)ccc4[nH]c3c3ccc4ccccc4c23)C(=O)N1O | 33.9% |
| Cc1nc2cc(Nc3nc(NCCO)nc(Nc4ccc(F)cc4)n3)ccc2n1Cc1ccccc1 | 14.9% |
| COc1cc2oc(-c3ccc(O)cc3)cc(=O)c2c(O)c1I | 79.3% |
| COc1cccc(OC)c1OC(=O)c1ccccc1 | 91.7% |
| NC(=O)c1cc(Cl)ccc1NC(=O)COc1ccccc1 | 23% |
| O=C(COc1ccc(/C=C2\CSc3ccccc3C2=O)cc1)c1ccc(Cl)cc1 | 93.1% |
| O=C1/C(=C/c2ccccc2F)CNC/C1=C\c1ccccc1F | -2.72% (active) |
| COc1cc(/C=N/NC(=O)c2cnn3c2NC(c2ccccc2)C3)ccc1OC1CCCC1 (stereo not given) | 35.2% |
| O=C(N/N=C/c1ccc(OC(F)F)c(OC2CCCC2)c1)c1cnn2c1NC(c1ccccc1)C2 (stereo not given) | 37.4% |
| Cn1c2ccccc2c2nn(C(=O)c3ccccc3)c(=O)nc21 | 93.7% |
